Eleven molecules from PubChem BioAssay (NCI) can be followed below.

The panel holds about 83,000 compounds, 20% with a hit somewhere; the sample as a whole holds those more often.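 Activity criterion: percent growth below 10, measured after cells in 96-well plates were exposed to a single compound concentration for 48 hours.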 A number with no mark means an inactive call. Activity calls are given as the source filed them.

Some test systems named below: NCI-H23 lung; NCI-H226 lung; NCI-H322M lung; HOP-62 NSCLC; HOP-92 NSCLC; NCI-H522 lung; A549/ATCC NSCLC; 786-0 renal; COLO 205 colon; DU-145 prostate; K-562 leukemia; MALME-3M melanoma; MDA-MB-231 breast; RXF 393 renal; SF-268 CNS; SF-295 CNS; SF-539 CNS; UACC-257 melanoma; M14 melanoma.
Holding throughout (assay): NCI-60 one-dose screen, 48 h (100 = growth as untreated, 0 = no growth, -100 = all killed)
What all share (details): 10 µM unless noted

On to `CCCCCCOc1ccc(C(=N)N(CCCC)CCCC)c2ccccc12`, for which the growth was -94.6% (active) with NCI-H23 lung; -70.5% (active) in the test with NCI-H226 lung; -93.6% (active) with NCI-H322M lung; -89% (active) with HOP-62 NSCLC; -81.7% (active) with HOP-92 NSCLC; -84.6% (active) with NCI-H522 lung. Besides, the growth is -83.1% (active) in the test with A549/ATCC NSCLC; -94% (active) with 786-0 renal; -79.9% (active) in the test on COLO 205 colon; -92.4% (active) with DU-145 prostate; -42.3% (active) in the test with K-562 leukemia; -82.7% (active) with MALME-3M melanoma. Further, the growth in the test on MDA-MB-231 breast is -89.7% (active); in the test on RXF 393 renal it was -94.5% (active); in the test on SF-268 CNS, -84.4% (active); in the test on SF-295 CNS it was -89.1% (active); with SF-539 CNS it was -92.8% (active); with UACC-257 melanoma, -85.5% (active). Moreover, the growth with M14 melanoma is -96.1% (active).
With `C#Cc1cccc(NC(=O)Nc2cccc(N=C=S)c2)c1`, the growth in the test on NCI-H23 lung is 99.3% [8.25 µM]; in the test on NCI-H226 lung, 101% [8.25 µM]; with NCI-H322M lung, 95.1% [8.25 µM]; in the test with HOP-62 NSCLC, 115% [8.25 µM]; in the test with HOP-92 NSCLC it was 106% [8.25 µM]; in the test on NCI-H522 lung, 90.9% [8.25 µM]. For the same molecule, the growth in the test with A549/ATCC NSCLC is 90.8% [8.25 µM]; with 786-0 renal, 95.4% [8.25 µM]; with COLO 205 colon it was 130% [8.25 µM]; in the test with DU-145 prostate, 107% [8.25 µM]; with K-562 leukemia, 107% [8.25 µM]; with MALME-3M melanoma, 90.6% [8.25 µM]. For the same molecule, the growth in the test with MDA-MB-231 breast was 94.5% [8.25 µM]; in the test with SF-268 CNS, 95.4% [8.25 µM]; with SF-295 CNS, 101% [8.25 µM]; with SF-539 CNS it was 102% [8.25 µM]; with UACC-257 melanoma, 102% [8.25 µM]; in the test on M14 melanoma, 98.5% [8.25 µM].
Turning to `Cc1c2c(cc[n+]1Cc1ccccc1)c1ccc(OCc3ccccc3)cc1n2Cc1ccccc1`, the growth is -12.2% (active) with NCI-H23 lung; -12% (active) with NCI-H226 lung; -26.9% (active) with NCI-H322M lung; -70.9% (active) in the test with HOP-62 NSCLC; -67.9% (active) in the test on HOP-92 NSCLC; -47.1% (active) in the test on NCI-H522 lung. The growth in the test with A549/ATCC NSCLC is 4.01% (active); in the test on 786-0 renal, -87.4% (active); in the test with COLO 205 colon, -82.3% (active); in the test on DU-145 prostate, -33.6% (active); in the test with K-562 leukemia, -25% (active); in the test with MALME-3M melanoma, -73.6% (active). Besides, the growth with MDA-MB-231 breast is -85.1% (active); in the test with SF-268 CNS, -90.4% (active); in the test with SF-295 CNS, -69.2% (active); in the test on SF-539 CNS, -5.52% (active); in the test with UACC-257 melanoma it was -0.651% (active); in the test on M14 melanoma, -87.9% (active).
Take `COc1cccc(CNCCN2C(=O)c3ccc4c5c(ccc(c35)C2=O)C(=O)N(CCNCc2cccc(OC)c2)C4=O)c1`: the growth in the test with NCI-H23 lung was 87.2%; in the test on NCI-H226 lung, 95.8%; in the test with NCI-H322M lung, 89.9%; with HOP-62 NSCLC it was 105%; in the test on HOP-92 NSCLC, 99.9%; with NCI-H522 lung, 86.9%. Moreover, the growth with A549/ATCC NSCLC is 46.2%; in the test on 786-0 renal it was 81%; in the test on COLO 205 colon it was 53.7%; in the test on DU-145 prostate, 113%; in the test with K-562 leukemia, 8.7% (active); in the test on MALME-3M melanoma, 26.3%. The growth is 78.1% in the test with MDA-MB-231 breast; 87% in the test on RXF 393 renal; 74.1% in the test with SF-268 CNS; 113% with SF-295 CNS; 97.8% in the test with SF-539 CNS; 79.1% with UACC-257 melanoma. The growth with M14 melanoma was 71.7%.
Take `O=C(N/N=C/c1cccnc1)c1ccccc1Nc1cccc(C(F)(F)F)c1`: the growth in the test with NCI-H23 lung is 94.2%; in the test on NCI-H226 lung it was 109%; with NCI-H322M lung it was 85.6%; with HOP-62 NSCLC, 77.5%; in the test with HOP-92 NSCLC, 72%; with NCI-H522 lung it was 81.8%. The growth is 42.4% in the test on A549/ATCC NSCLC; 83.7% in the test on 786-0 renal; 105% in the test with COLO 205 colon; 91.1% in the test with DU-145 prostate; 41.5% with K-562 leukemia; 65% in the test on MALME-3M melanoma. Besides, the growth was 118% with MDA-MB-231 breast; 76.6% in the test with SF-268 CNS; 64.7% in the test with SF-295 CNS; 96.7% with SF-539 CNS; 75.3% in the test on UACC-257 melanoma; 73% with M14 melanoma.
For the molecule `CCCCCCCCCCCCC1CCC/C=C\CCC(=O)O1` (stereo unspecified), the growth with NCI-H23 lung is 88.6%; in the test on NCI-H226 lung it was 100%; in the test with NCI-H322M lung, 117%; in the test on HOP-62 NSCLC, 111%; in the test with HOP-92 NSCLC it was 111%; in the test with NCI-H522 lung, 91.8%. The growth in the test with 786-0 renal was 95.4%; in the test with COLO 205 colon, 101%; in the test on DU-145 prostate, 115%; with K-562 leukemia, 101%; in the test with MALME-3M melanoma, 108%; in the test with MDA-MB-231 breast it was 99.3%. Besides, the growth was 101% in the test with SF-268 CNS; 103% with SF-295 CNS; 104% with SF-539 CNS; 119% with UACC-257 melanoma; 95.2% in the test with M14 melanoma.
With `Cc1c([N+](=O)[O-])cc(C(C)(C)C)cc1[N+](=O)[O-]`, the growth is 97.4% in the test with NCI-H23 lung; 91.3% with NCI-H226 lung; 117% with NCI-H322M lung; 76.2% in the test on HOP-62 NSCLC; 96.4% with HOP-92 NSCLC; 60.2% in the test with NCI-H522 lung. Besides, the growth in the test on A549/ATCC NSCLC was 81.8%; in the test on 786-0 renal, 104%; in the test with COLO 205 colon it was 114%; with DU-145 prostate, 107%; with K-562 leukemia it was 112%; in the test on MALME-3M melanoma it was 118%. Besides, the growth is 107% with MDA-MB-231 breast; 93.3% in the test on SF-268 CNS; 97.6% with SF-295 CNS; 104% with SF-539 CNS; 85.4% in the test with UACC-257 melanoma; 107% with M14 melanoma.
With `COc1cc(/C=C/C(=O)c2c(C)oc3nc[nH]c(=O)c23)ccc1O`, the growth in the test with NCI-H23 lung is 98.7%; in the test with NCI-H226 lung it was 102%; in the test on NCI-H322M lung, 98.3%; in the test on HOP-62 NSCLC, 93.9%; in the test on HOP-92 NSCLC, 116%; in the test with NCI-H522 lung it was 101%. Moreover, the growth in the test with A549/ATCC NSCLC was 101%; in the test on 786-0 renal, 102%; in the test on COLO 205 colon it was 102%; in the test with DU-145 prostate it was 116%; in the test with K-562 leukemia, 111%; in the test on MALME-3M melanoma, 103%. Moreover, the growth in the test with MDA-MB-231 breast was 106%; in the test with SF-268 CNS, 99.6%; with SF-295 CNS, 99.3%; in the test on SF-539 CNS it was 97.5%; in the test on UACC-257 melanoma, 96.6%; with M14 melanoma, 99.6%.
Regarding `O=C1/C(=C\c2cn(Cc3ccccc3)c3ccc(Br)cc23)c2ccccc2N1c1c(Cl)cccc1Cl`, the growth in the test with NCI-H23 lung is 96.9%; in the test with NCI-H226 lung it was 91.6%; in the test on NCI-H322M lung, 96.8%; in the test on HOP-62 NSCLC, 98.5%; with HOP-92 NSCLC, 57.1%; in the test on NCI-H522 lung, 80.7%. For the same molecule, the growth in the test with A549/ATCC NSCLC was 90.5%; in the test on 786-0 renal, 99.2%; in the test with COLO 205 colon, 108%; in the test on DU-145 prostate, 127%; in the test on K-562 leukemia it was 109%; in the test with MALME-3M melanoma it was 109%. Further, the growth with MDA-MB-231 breast was 98%; in the test on RXF 393 renal it was 101%; in the test on SF-268 CNS it was 113%; with SF-295 CNS, 98.5%; in the test on SF-539 CNS, 103%; with UACC-257 melanoma it was 102%. Besides, the growth in the test on M14 melanoma was 105%.
As for `COc1cc(-c2cc(=O)oc3cc(O)ccc23)c(OC)c2c1OCO2`, the growth is 83.5% in the test on NCI-H23 lung; 86.4% with NCI-H226 lung; 89.4% in the test with NCI-H322M lung; 92.7% in the test on HOP-62 NSCLC; 79% with HOP-92 NSCLC; 81.7% in the test with NCI-H522 lung. The growth is 87% in the test on A549/ATCC NSCLC; 95.6% in the test with 786-0 renal; 102% in the test on COLO 205 colon; 101% with DU-145 prostate; 90.3% in the test on K-562 leukemia; 88.7% with MALME-3M melanoma. The growth in the test on MDA-MB-231 breast was 93.7%; in the test on SF-268 CNS it was 92.4%; with SF-295 CNS it was 92%; with SF-539 CNS, 92.1%; with UACC-257 melanoma it was 101%; in the test with M14 melanoma, 96.5%.
Regarding `C=CCn1c(SCC(=O)Nc2ccc(C(=O)/C=C/c3cc(OC)c(OC)c(OC)c3)cc2)nnc1-c1cc(OC)c(OC)c(OC)c1`, the growth was 55.2% in the test on NCI-H23 lung; 35.9% in the test with NCI-H226 lung; 85.5% in the test with NCI-H322M lung; 55% in the test on HOP-62 NSCLC; 82.2% with HOP-92 NSCLC; 47% with NCI-H522 lung. Also, the growth with A549/ATCC NSCLC is 47.2%; with 786-0 renal it was 53.6%; in the test on COLO 205 colon, 41.2%; in the test on DU-145 prostate it was 24.2%; in the test on K-562 leukemia, 6.9% (active); with MALME-3M melanoma, 92.4%. For the same molecule, the growth with MDA-MB-231 breast was 49.3%; in the test on RXF 393 renal, 21.4%; in the test with SF-268 CNS, 34.9%; in the test on SF-295 CNS it was 60.4%; in the test with SF-539 CNS, 4.95% (active); in the test on UACC-257 melanoma, 64.1%. In addition, the growth in the test with M14 melanoma is 18.6%.
